Bioassay records as filed in PubChem.
Hits are enriched below; roughly 13% of the tested compounds scored in any of these assays.
Lamin A splicing: qHTS Assay for Modulators of Lamin A Splicing; HeLa LMNA splicing GFP/RFP minigene ratio, 48 h; Potency, µM (top dose mostly 46.1 µM), for inactives: at the top dose ratio change, negative = inhibition, usual class: inhibitors; hit rate 0.01% among 200,000; active means well fitted inhibition curve with a large enough effect in the signal ratio, with a control signal flat, not every such curve was filed as active; inconclusive means small, poorly fitted or top-dose-only effect, or effect the other way, or a change in a side signal; the % refers to the signal ratio; further: potency means the concentration at half of the fitted maximal effect; on the % scale 0 is the no-effect control and ±100 the full control effect
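S3 HeLa cells stably expressing lamin A-EGFP splicing minigene plus DsRed2, 600 cells/well, 48 h compound exposure at 37C. Laser-scanning cytometry; analysed as GFP (500-530 nm)/RFP (575-640 nm) total intensity ratio; 0.5% DMSO vehicle.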
miR-21 act: qHTS Assay for Modulators of miRNAs and/orActivators of miR-21 | 340,000 tested, under 10 active | AID 2288, 2010 | HeLa miR-21 FLuc reporter, luciferase, 48 h | Potency, µM (titrated, usually from 38.3 µM), for the others: at the top dose activity change, positive = activation, hits mostly activators;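 further: % of control where 0% means no effect; miR-21 action dims this reporter so a rising signal means less miR-21 action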
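Using DMEM plus 10% FBS, HeLa miR-21-FLuc cells are incubated with test compounds (final up to about 40uM) for 48 hours; firefly luciferase signal is then imaged following reagent-mediated lysis.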
ALDH1A1 inh: qHTS Assay for Inhibitors of Aldehyde Dehydrogenase 1 (ALDH1A1); Aldehyde dehydrogenase 1A1 (Homo sapiens), P00352; hit rate 7.3% among 220,000; Purified ALDH1A1, NADH fluorescence, propionaldehyde substrate; Potency, µM (titrated, usually from 75.3 µM), for inactives: at the highest dose activity, negative = inhibition, hits mostly inhibitors; active means well fitted inhibition curve with a large enough effect, not every such curve was filed as active; inconclusive means small, poorly fitted or top-dose-only effect, or another doubt; inactive means no such curve, though single readings can be large or run the other way;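 further: potency means the concentration at half of the fitted maximal effect; plate controls were no enzyme wells and a reference inhibitor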
Target sequence (P00352 whole entry, looked up): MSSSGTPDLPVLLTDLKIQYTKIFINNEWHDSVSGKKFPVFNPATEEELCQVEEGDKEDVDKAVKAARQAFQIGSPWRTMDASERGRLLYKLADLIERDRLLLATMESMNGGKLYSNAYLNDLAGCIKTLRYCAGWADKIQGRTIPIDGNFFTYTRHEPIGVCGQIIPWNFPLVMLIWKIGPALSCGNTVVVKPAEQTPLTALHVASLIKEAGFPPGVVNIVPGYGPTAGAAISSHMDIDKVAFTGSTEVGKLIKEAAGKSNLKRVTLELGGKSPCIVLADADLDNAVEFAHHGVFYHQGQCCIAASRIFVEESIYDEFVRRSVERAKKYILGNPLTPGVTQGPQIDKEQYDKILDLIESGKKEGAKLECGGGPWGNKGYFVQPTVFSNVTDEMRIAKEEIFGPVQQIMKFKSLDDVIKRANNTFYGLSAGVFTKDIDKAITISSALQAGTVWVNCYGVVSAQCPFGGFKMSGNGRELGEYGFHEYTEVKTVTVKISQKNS
JMJD2E inh: qHTS Assay for Inhibitors of Human Jumonji Domain Containing 2E (JMJD2E); Lysine-specific demethylase 4E (Homo sapiens), B2RXH2; JMJD2E catalytic domain, FDH-coupled NADH fluorescence (FDH is formaldehyde dehydrogenase); Potency, µM (titrated, usually from 57.1 µM), without a hit: at the top dose activity change, negative = inhibition, hits mostly inhibitors; hit rate 1.6% among 230,000; AID 2147, 2009; active means well fitted inhibition curve with a large enough effect, not every such curve was filed as active; inconclusive means small, poorly fitted or top-dose-only effect, or another doubt; inactive means no such curve, though single readings can be large or run the other way;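 further: potency means the concentration at half of the fitted maximal effect; 0% = wells with enzyme and -100% = buffer wells without enzyme; nearly all actives have a fitted effect of over 50% in size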
G9a inh: qHTS Assay for Inhibitors of Histone Lysine Methyltransferase G9a; Histone-lysine N-methyltransferase EHMT2 (Homo sapiens), Q96KQ7; G9a H3K9 monomethylation, AlphaScreen, 2 h; Potency, µM (series often up to 102 µM), for the others: at the highest dose activity, negative = inhibition, usual class: inhibitors; hit rate 8.8% among 350,000; further: potency means the concentration at half of the fitted maximal effect; on the % scale 0 is the no-effect control and ±100 the full control effect; nearly all actives have a fitted effect of over 75% in size
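Quantitative HTS format: methyltransferase activity on a biotin-tagged H3K9 peptide is measured by AlphaScreen, using a rabbit anti-monomethyl-H3K9 antibody with streptavidin donor and anti-IgG acceptor beads. Final levels are 20 nM enzyme, 500 nM peptide, 20 uM SAM; 2 h RT.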
Sfp inh: qHTS Assay for Inhibitors of Bacillus subtilis Sfp phosphopantetheinyl transferase (PPTase). 4'-phosphopantetheinyl transferase ffp (Bacillus subtilis), Q9F4F7. Biochemical Sfp PPTase activity, qHTS. Potency, µM, for the others: largest response in the series, negative = inhibition, most hits filed as inhibitors. hit rate 3.5% among 310,000;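 further: the enzyme is Sfp with the accession as filed and its product quenches rhodamine fluorescence; potency means the concentration at half of the fitted maximal effect; 0% = enzyme reaction without inhibitor and -100% = no enzyme wells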
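Fluorescence-quenching assay: 15 nM Sfp-PPTase preincubated 15 min at room temperature with compound, then 5 uM rhodamine-CoA and 12.5 uM BHQ-2-labelled YbbR peptide added. Fluorescence (ex 525/em 598 nm) read at start and after 30 min; difference gives rate.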
* marks the source's active call; other numbers are inactive results; [ ] = another dose, or the depositor's remark. Unless noted, the call rests on the fitted dose curve; in most records, active means well fitted curve in the direction sought with a large enough effect; inconclusive means small, poorly fitted or top-dose-only effect, or another doubt; inactive means no such curve, though single readings can be large; an effect the other way counts as inactive or inconclusive.

Screening CCCCN1C(=O)/C(=C2\SC(N3CCCCC3)=NC2=O)c2ccccc21 returned Lamin A splicing inconclusive, miR-21 act -29%, ALDH1A1 inh 10µM*, JMJD2E inh -6%, G9a inh 16µM* and Sfp inh 45µM*.
Screening CN(CCCOc1ccccc1F)Cc1ccccc1 returned miR-21 act -4%, G9a inh 7.9µM* and Sfp inh -8%.
Screening COc1ccc(/C=C(\NC(=O)c2ccco2)C(=O)NC(Cc2ccccc2)C(=O)O)cc1 (stereo not drawn) returned miR-21 act 0%, G9a inh -37% and Sfp inh 2%.
Screening COc1ccc(C(c2c(O)cc(C)n(Cc3ccco3)c2=O)N2CCCCC2)cc1OC (stereo not drawn) returned Lamin A splicing -4%[46 µM], miR-21 act -1% and G9a inh 0%[59 µM].
CCc1ccccc1NC(=O)CN(C)Cc1c(O)ccc2ccccc12 was read as miR-21 act 1%, G9a inh 1.8µM* and Sfp inh -7%.
`CCOCCCNC(=S)Nc1ccc(S(N)(=O)=O)cc1` gave Lamin A splicing 7%, miR-21 act -6%, ALDH1A1 inh 5%, JMJD2E inh -2%, G9a inh 28µM* and Sfp inh 0%.
Screening CN1CCN(c2ccc([N+](=O)[O-])c(-n3nc(-c4ccccc4)c4ccccc4c3=O)c2)CC1 returned Lamin A splicing 1%, miR-21 act -29%, ALDH1A1 inh -8%, JMJD2E inh -1%, G9a inh 45µM* and Sfp inh -2%.
CN(C)CCC(=O)c1ccc2c(c1)OCO2 was read as Lamin A splicing inconclusive, miR-21 act -14%, ALDH1A1 inh 0.022µM*, JMJD2E inh -21%, G9a inh 1.8µM* and Sfp inh -28%.
Screening CCOc1ccc(S(=O)(=O)N2CCN(C(=O)CCOc3ccccc3C)CC2)cc1 returned G9a inh 13µM*.
For CCOC(=O)C(=O)N=Nc1c(O)n(C)c2ccccc12 the results were Lamin A splicing 1%[46 µM], miR-21 act -1%, ALDH1A1 inh 14µM*, JMJD2E inh 10% and Sfp inh -6%.
For CCN(CC)CCn1c(=N)n(CC(O)COc2ccccc2C)c2ccccc21 (stereo not drawn) the results were miR-21 act 3% and G9a inh inconclusive.
For CN(C)/C=C/C(=O)c1nnn(C2CCCCC2)c1NC1CCCCC1 the results were Lamin A splicing inconclusive, miR-21 act 15%, ALDH1A1 inh 14µM*, JMJD2E inh 7%, G9a inh -1%[59 µM] and Sfp inh -4%.
Screening COc1ccc(-c2nc(CS(=O)CC(=O)NCc3ccccc3Cl)c(C)o2)cc1OC (stereo not drawn) returned miR-21 act 0% and G9a inh -30%[59 µM].
Screening COc1ccc(-c2cn(-c3ccccc3)c3[n+]2CCS3)cc1 returned Lamin A splicing inconclusive, miR-21 act inconclusive, ALDH1A1 inh 13%, JMJD2E inh -2%, G9a inh 19%[59 µM] and Sfp inh 5%.
For C#CCOCCOCCOCCNc1nc(N2CCN(C(=O)CCCCCCCCCCNC(=O)Cn3cc(CCCCCN)nn3)CC2)nc(N2CCN(C(=O)CCCCCCCCCCNC(=O)[C@H]([C@@H](C)CC)n3cc(CCCCCN)nn3)CC2)n1 the results were G9a inh -49%[2.33 µM].
COC(=O)Cc1n[nH]c(=O)c2ccccc12 was read as Lamin A splicing 10%, miR-21 act -4%, ALDH1A1 inh 0%, JMJD2E inh 1%, G9a inh 30%[12.7 µM] and Sfp inh 16%.
Screening NNC(=O)c1ccccc1-n1cccc1 returned Lamin A splicing -13%[46 µM], miR-21 act -4%, ALDH1A1 inh inconclusive, JMJD2E inh 26%, G9a inh -3% and Sfp inh 15%.
CCN(CC)C(=O)c1sc(N)c(C#N)c1C was read as Lamin A splicing 2%, miR-21 act -1%, ALDH1A1 inh inconclusive, JMJD2E inh 5%, G9a inh inconclusive and Sfp inh -17%.
`CC(Cl)C(=O)Nc1ncc(C(F)(F)F)cc1Cl` (stereo not drawn) gave Lamin A splicing 2%, miR-21 act 6%, ALDH1A1 inh 7.1µM*, JMJD2E inh inconclusive, G9a inh inconclusive and Sfp inh 17%.
Cc1cc(O)ccc1N/C=C1\CCCC1=O was read as Lamin A splicing inconclusive, miR-21 act -1%, ALDH1A1 inh 13µM*, JMJD2E inh inconclusive, G9a inh inconclusive and Sfp inh inconclusive.
For O=c1c2ccccc2cnn1Cc1n[nH]c(=S)n1-c1cc(Cl)cc(Cl)c1 the results were Lamin A splicing -7%, miR-21 act 0%, ALDH1A1 inh -7%, JMJD2E inh -2%, G9a inh 0.4µM* and Sfp inh inconclusive.
CC(C)(CN=C1NS(=O)(=O)c2ccccc21)CNC(=O)c1ccccc1 was read as miR-21 act 7%, G9a inh 46% and Sfp inh 14%.
For O=[N+]([O-])O[C@H]1CO[C@H]2[C@@H]1OC[C@H]2O the results were ALDH1A1 inh 9%, G9a inh 4%[59 µM] and Sfp inh 7%.
CCOc1ncccc1C(=O)Nc1ccc(Cl)c(S(=O)(=O)N2CCCC2)c1 was read as Lamin A splicing -9%[46 µM], miR-21 act 18%, ALDH1A1 inh 4.5µM*, JMJD2E inh 41%, G9a inh -1% and Sfp inh 6%.
`CN(C)Cc1ccccc1-c1nc(NC2CCNCC2)c2ccccc2n1` gave Lamin A splicing inconclusive, ALDH1A1 inh -11%, G9a inh 10%[0.501 µM] and Sfp inh 15%.
`CC(=O)c1c(C)oc2ccc(N(C(=O)Oc3ccccc3)S(=O)(=O)c3ccc(C(C)(C)C)cc3)cc12` gave miR-21 act 13% and G9a inh -40%[59 µM].
